According to PubChem BioAssay AID2314 (National Center for Advancing Translational Sciences (NCATS), 2010):
Among all 300,000 compounds or so, about 37,000 (12%) were called active. No stated cut-off is given here; in the data, active means max response mostly above about 13% (no sharp cut-off); inactive means mostly below about 14%. Only a selection was taken, and actives are over-represented in it overall.

test: Cycloheximide Counterscreen for Small Molecule Inhibitors of Shiga Toxin; conditions: cell reporter, cycloheximide protein synthesis inhibition counterscreen; hits give high values; further: read at 38.3 µM for the half of the compounds with a filed dose; 0% is about no effect

SMILES	max response
Cc1cc(C)nc(NS(=O)(=O)c2ccc(N3C(=O)C4CCCCC4C3=O)cc2)n1 (stereo unspecified)	1.2% (inactive)
CCOC(=O)C1CCN(C(=O)c2ccccc2N(C)S(=O)(=O)c2ccccc2)CC1	-2.92% (inactive)
O=C(O)c1cc(S(=O)(=O)N(Cc2ccccc2)c2cccc(C(F)(F)F)c2)ccc1Cl	-2.82% (inactive)
Oc1ccc2nc(Cc3ccccc3)[nH]c2c1	20.5% (active)
CCS(=O)(=O)n1nc(-c2ccc(OC)cc2)nc1SC	23.6% (active)
O=C(O)c1ccc2c(=O)n3c(nc2c1)/C(=C/c1ccc(OC(F)F)cc1OC(F)F)CC3	1.3% (inactive)
CC(CN1CCCCC1)c1ccccc1 (stereo unspecified)	-3.13% (inactive)
COc1ccccc1C(=O)Nc1ccnn1C1CCN(Cc2cnn(C)c2)CC1	0.446% (inactive)
CC1CC(C)CN(C(=O)C2CC(=O)N(c3ccc(F)cc3)C2)C1 (stereo unspecified)	-5.15% (inactive)
NNC(=O)c1nnn(-c2nonc2N)c1CN1CCCC1	-0.43% (inactive)
NC(N)=Nc1nc(-c2ccccc2)c2cc(Cl)ccc2n1	-10.2% (inactive)
CC(NC(=O)Cn1cc(C(F)(F)F)cc(Cl)c1=O)c1ccccc1 (stereo unspecified)	11.8% (inactive)
CC(=O)Nc1ccc(/C=C/C(=O)c2ccccc2)cc1	30.5% (active)
O=S(=O)(NCCc1ccncc1)c1ccccc1	-2.7% (inactive)
CCCNC(=O)COc1coc(CN2CCN(Cc3ccccc3)CC2)cc1=O	-5.17% (inactive)
CCOc1ccc(CCNC(=O)Nc2ccccc2)cc1OCC	6.01% (inactive)
O=C(c1n[nH]c2c1CCC2)N1CCCC(Nc2cccc(F)c2)C1 (stereo unspecified)	10.7% (inactive)
CS(=O)(=O)c1ccc2nc(NC(=O)c3ccc(N4CCCC4=O)cc3)sc2c1	-2.38% (inactive)
O=C(CCc1nnc(Cc2ccc3c(c2)OCO3)o1)NCCc1ccccc1Cl	4.94% (inactive)
O=C(CNC(=O)OCc1ccccc1)NC1CCCCNC1=O (stereo unspecified)	1.1% (inactive)
Cc1cc2oc(=O)cc(-c3ccccc3)c2c(C)c1-c1ccc(OC(F)(F)F)cc1	17.1% (inactive)
CC(C)C(=O)Nc1ccc(C(=O)NNC(=O)c2cccs2)cc1	19.4% (active)
COCCOC1CCN(C(=O)c2ccc(OC)c(OC3CCN(C(C)C)CC3)c2)CC1	-2.04% (inactive)
C=CCOC(=O)C1=C(C)NC(C)=C(C(=O)OCC=C)C1c1cccs1	63.9% (active)

SMILES	max response
Cc1ccc(NC(=O)NC(=O)CSc2nnc(-c3ccc(OC(F)F)cc3)n2N)c(C)c1	11.8% (inactive)
CC(C)c1ccc(NC(=O)NC2CCCCC2)cc1	44.1% (active)
COc1ccccc1C(=O)N/C(=C/c1ccco1)C(=O)Nc1ccc(C(=O)O)cc1	-3.58% (inactive)
Cc1cccc(NC(=O)c2cccc(C(=O)Nc3cccc(C)c3C)n2)c1C	-2.9% (inactive)
Cc1nn(C)c(C)c1Sc1ccccc1N	1.39% (inactive)
CC#CC[N+](C)(C)CCCCCC	0.922% (inactive)
O=C(Nc1ccccc1F)c1ccccc1-c1ccc(C(F)(F)F)cc1	-2.22% (inactive)
CC1=C(C(=O)NC2CC(C)(C)Cc3c2cnn3-c2ccc(C)cc2)OCCO1 (stereo unspecified)	10.7% (inactive)
Cc1ccc(NC(=O)Nc2ccc3oc(C)nc3c2)cc1	53.3% (active)
COc1cccc(-c2coc3cc4oc(=O)c(CC(=O)O)c(C)c4cc23)c1	7.42% (inactive)
COc1ccc(Br)cc1CN(C)CC(=O)Nc1cc([N+](=O)[O-])ccc1OC	-1.88% (inactive)
Cc1noc(/C=C/c2ccco2)c1S(=O)(=O)N1CCC(C(=O)Nc2ccc(Cl)cn2)CC1	14.7% (inactive)
COc1ccccc1C(=O)Nn1cnnc1	-2.95% (inactive)
Cc1ccc(S(=O)(=O)CC(=O)Nc2nnc(C)s2)cc1	-6.45% (inactive)
COc1cccc(C2CC(c3cccs3)=NN2C(=O)CSC2=NCCS2)c1OC (stereo unspecified)	-1.93% (inactive)
CCc1c(C)nc(SCC(=O)NC2CCCC2)[nH]c1=O	4.69% (inactive)
O=C(CSC(=S)N1CCCCC1)c1c(F)cccc1F	42.5% (active)
O=C(CN1C(=O)COc2ccccc21)Nc1ccc(F)cc1	44.7% (active)
CCOC(=O)Nc1ccc(NC(=O)OCC)cc1	38.2% (active)
Cc1ccc(-c2nc(CSCC(=O)NC3CCN(Cc4ccccc4)CC3)c(C)o2)cc1	-6.12% (inactive)
Cc1ccc(-c2c3c(=O)n(C)c(=O)n(C)c3cn2-c2ccccc2O)cc1	21.5% (active)
COC(c1ccccc1)(c1ccccc1)C(Oc1nc(C)cc(C)n1)C(=O)O (stereo unspecified)	-1.54% (inactive)
O=C(CN1CCN(c2ccc(Cl)cc2)CC1)c1ccccc1	5.7% (inactive)
CCC(C(=O)Nc1ccc(C(C)C)cc1)c1ccccc1 (stereo unspecified)	-1.28% (inactive)

SMILES	max response
Cc1cccc(N(C)C(=O)c2cc3c(=O)[nH]c4ccc(C)cc4c3s2)c1	-2.49% (inactive)
COc1ccc(C2CC(c3ccccc3)=NN2C(=O)COC(=O)COc2ccccc2)cc1 (stereo unspecified)	2.88% (inactive)
Cc1csc(SCC(=O)Nc2sccc2C#N)n1	2.13% (inactive)
Cc1nc(-c2ccc([N+](=O)[O-])cc2)c(-c2ccccc2)o1	-2.35% (inactive)
COc1ccccc1CNC(=O)C1CCN(S(C)(=O)=O)CC1	-1.24% (inactive)
CCN(CC)CCCNC(=O)c1cc2c(=O)[nH]c3ccc(C)cc3c2s1	0.225% (inactive)
CCCc1cc(=S)n2c([nH]c3ccccc32)c1C#N	9.34% (inactive)
CCC(=O)N(Cc1cc2ccccc2[nH]c1=O)c1ccc(OC)cc1	-1.99% (inactive)
COc1ccc(CNC(=O)C(C)n2nc(C)c3c(C)n(-c4ccccc4)nc3c2=O)c(OC)c1 (stereo unspecified)	-7.8% (inactive)
CCNC(=O)NC(=O)C(C)OC(=O)c1cc(S(=O)(=O)N2CCCCCC2)ccc1OC (stereo unspecified)	15.1% (inactive)
COc1ccc(/C=N/NC(=O)c2ccccc2)cc1OS(=O)(=O)c1ccccc1	17.9% (active)
COc1cccc(/C=C2/SC(=S)N(CC(=O)NC3C=CS(=O)(=O)C3)C2=O)c1 (stereo unspecified)	8.26% (inactive)
Cc1cc(CN(C)C(=O)c2cc(COc3ccc(C)c(C)c3)on2)n[nH]1	46% (active)
CN1/C(=C\C=C2\N=C(c3ccc(F)cc3)OC2=O)C(C)(C)c2ccccc21	-1.91% (inactive)
Cc1cccc(C2c3[nH]c4ccccc4c3CCN2C(=O)c2cc(-c3cccn3C)n[nH]2)n1 (stereo unspecified)	-3.03% (inactive)
COc1ccc2c(C(=O)c3ccc(C)cc3)n(CCC(N)=O)[n+]([O-])c2c1	7.82% (inactive)
COc1ccc(NC(=O)CN2C(=O)CSc3ccc(S(=O)(=O)N4CCC(C)CC4)cc32)cc1	9.42% (inactive)
O=CN1CCN(C(=O)c2ccc(Br)o2)CC1	1.29% (inactive)
Nc1ccc(Oc2ccc(Cl)cc2)cc1	10.9% (inactive)
O=C(Nc1ccccc1N1CCCC1)c1ccc2ccccc2c1	18.5% (inactive)
C(=N\Nc1ccc2ccccc2n1)/c1ccc2c(c1)OCO2	-3.9% (inactive)
O=C1N=C(N2CCc3ccccc3C2)S/C1=C\c1ccc(O)cc1	10.4% (inactive)
O=c1ccc2cc(S(=O)(=O)Nc3ccccc3F)ccc2o1	-3.48% (inactive)
C=CCn1c(SCc2cccc(F)c2)nc2cc(C(=O)N3CCC(C(N)=O)CC3)ccc2c1=O	-5.75% (inactive)

SMILES	max response
C=CCN(c1ccc(C(=O)Nc2cc(C)cc(C)c2)cc1)S(C)(=O)=O	12.7% (active)
CSc1ccc(/C=N/N2CCN(Cc3ccccc3Cl)CC2)cc1	16.6% (active)
CC1CC(C)CN(CCC(=O)Nc2ccc3c(c2)CCC3)C1 (stereo unspecified)	-6.42% (inactive)
CCOc1ccc(N(CC(=O)Nc2cccc(OC)c2)S(C)(=O)=O)cc1	27.2% (active)
CCOC(=O)C1CN(S(=O)(=O)c2ccc(OC)cc2)c2cc(Cl)ccc2O1 (stereo unspecified)	-3.3% (inactive)
COC(=O)c1ccccc1NC(=O)CSc1nc2c(c(=O)[nH]1)CCC2	-0.834% (inactive)
O=C1CN(C(=O)c2ccccc2F)C(c2ccc(F)cc2)c2cc(F)ccc2N1 (stereo unspecified)	-4.28% (inactive)
Cc1ccc2[nH]c(C(=O)O)c(NC(=O)c3ccccc3[N+](=O)[O-])c2c1	-2.43% (inactive)
CC(=O)N(c1ccc2oc(=O)sc2c1)S(=O)(=O)c1ccc(C)cc1	-5.66% (inactive)
COCCCNC(=O)/C(C#N)=C/c1c(N2CCCCCC2)nc2ccccn2c1=O	5.95% (inactive)
COc1ccc(/C(N)=N/OC(=O)Cc2ccccc2)cc1	46.9% (active)
O=C(Cc1c(F)cccc1Cl)Nc1ccc(-n2cnnn2)cc1	8.09% (inactive)
O=C(CSc1ccccn1)Nc1nc2c(ccc3ccccc32)s1	15% (inactive)
N#Cc1c(N2CCCCC2)nc(N)c2c(N)nc(SCC(=O)O)cc12	-0.559% (inactive)
N#CC1(C#N)C(C(=O)C23CC4CC(CC(C4)C2)C3)C12CCOCC2 (stereo unspecified)	2.45% (inactive)
C/C(=N/NC(=O)c1ccncc1)c1ccc2c(c1)OCO2	0.639% (inactive)
COc1ccc(Cc2nc(-c3ccccn3)no2)cc1OC	33% (active)
Cc1[nH]c2ccccc2c1/C=N/NC(=O)CNC(=O)c1ccc2c(c1)OCO2	-0.0106% (inactive)
Cc1cccc(NC(=O)c2ccc3c(=O)n(CC4CCCO4)c(=S)[nH]c3c2)c1 (stereo unspecified)	10.1% (inactive)
O=C(Nc1ccc2sc3ccccc3c(=O)c2c1)c1ccccc1Cl	40.4% (active)
COc1ccc(C[C@H](C(=O)O)N2C(=O)c3ccc(C(=O)O)cc3C2=O)cc1	-3.3% (inactive)
Oc1ccc(N=Cc2c(O)ccc3ccccc23)cc1	4.29% (inactive)
O=C(Nc1cccc(-c2cccc(Cl)c2)c1)C1CCN(C2CCC2)CC1	-5.18% (inactive)
Nc1nnc2c(C(F)(F)F)nc3ccccc3n12	-5.14% (inactive)
